The results in this text go back to PubChem BioAssay (NCI).

About 79,000 compounds went through this panel and 15% of them were active in at least one assay; those are over-represented in the sample as a whole. A number with no mark means an inactive call. The source made the active and inactive calls. Cut-off read from the data, not from the text of the source: active = growth inhibition above about 70%; inactive = the rest.

The nature of test [1]: NCI Yeast Anticancer Drug Screen. Data for the rad50 strain (AID 155).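 Note: 0% = growth of vehicle-only cultures of the same strain.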 To be noted: S. cerevisiae rad50 strain growth inhibition, active compounds read high. The method, boiled down: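 Genetically altered yeast (DNA repair pathway); compound treatment; growth inhibition vs vehicle ctrl.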
Test [2] in a line: NCI Yeast Anticancer Drug Screen. Data for the mec2-1 strain (AID 157). Conditions: S. cerevisiae mec2-1 strain, active compounds read high. Summed up:
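Compounds were applied to mec2-1 yeast cells. Their growth was then compared with that of vehicle-treated cultures to give growth inhibition.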

Test [3] is described as follows: NCI Yeast Anticancer Drug Screen. Data for the sgs1 mgt1 strain (AID 161).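 Note: 0% = growth of cultures given vehicle only.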 To be noted: S. cerevisiae sgs1 mgt1 strain, active compounds read high. Summed up: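 This yeast growth screen uses a strain with defined DNA-repair lesions; compound-treated growth is compared with vehicle-treated growth.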
The nature of test [4]: NCI Yeast Anticancer Drug Screen. Data for the cln2 rad14 strain (AID 165).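 Note: 0% = growth equal to vehicle treated cultures.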 To be noted: S. cerevisiae cln2 rad14 strain, active compounds read high. Summed up:
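Strain: cln2 rad14 yeast, altered in cell cycle control and DNA damage repair. Read-out: growth inhibition vs vehicle.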

A short description of test [5]: NCI Yeast Anticancer Drug Screen. Data for the bub3 strain (AID 167). Conditions: S. cerevisiae bub3 mutant strain, active compounds read high. Summed up: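 Yeast carrying a defined mutation is treated with each compound, and growth is compared with that of vehicle-exposed cells to give inhibition.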
Test [6] is described as follows: NCI Yeast Anticancer Drug Screen. Data for the mlh1 rad18 strain (AID 175). To be noted: S. cerevisiae mlh1 rad18 strain growth inhibition, active compounds read high. The method, boiled down: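 A repair-deficient yeast strain is exposed to test compound, and growth is scored relative to vehicle-treated controls.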
Where [7] appears, read: at 5.0 µM (retest, dose inferred, filed as 0.5).
Setting [8] is: at 50.0 µM (retest, dose inferred, filed as 5.0).

`Cc1cc(Cl)c(C(C)C)cc1O`: the growth inhibition in test [1] (setting [7]) is 17%; in test [1] (setting [8]) it was 62%; in test [1] (at 50.0 µM), 53.2%; in test [2] (setting [7]), -4%; in test [2] (setting [8]) it was 61%; in test [2] (at 50.0 µM), 48.2%. Also, the growth inhibition in test [3] (setting [7]) is 3%; in test [3] (setting [8]), 55%; in test [3] (at 50.0 µM) it was 48.6%; in test [4] (setting [7]) it was 2%; in test [4] (setting [8]), 51%; in test [4] (at 50.0 µM), 45%. For the same compound, the growth inhibition was 7% in test [5] (setting [7]); 55% in test [5] (setting [8]); 24.4% in test [5] (at 50.0 µM); 8% in test [6] (setting [7]); 58% in test [6] (setting [8]); 63.4% in test [6] (at 50.0 µM).

Take `O=C(COC(=O)c1ccc(O)cc1)c1ccc(-c2ccccc2)cc1`: the growth inhibition in test [1] (setting [7]) was -16%; in test [1] (setting [8]), -13%; in test [1] (at 50.0 µM), 21.7%; in test [2] (setting [7]), -4%; in test [2] (setting [8]), 11%; in test [2] (at 50.0 µM) it was 25.4%. Also, the growth inhibition is -1% in test [3] (setting [7]); 12% in test [3] (setting [8]); 19.9% in test [3] (at 50.0 µM); 22% in test [4] (setting [7]); -45% in test [4] (setting [8]); 28.1% in test [4] (at 50.0 µM). In addition, the growth inhibition was 6% in test [5] (setting [7]); -20% in test [5] (setting [8]); 17.6% in test [5] (at 50.0 µM); -5% in test [6] (setting [7]); 24% in test [6] (setting [8]); 19.9% in test [6] (at 50.0 µM).

Turning to `O=C(O)c1c(Br)c(Br)c(Br)c(Br)c1-c1c2ccc(=O)cc-2oc2cc(O)ccc12`, the growth inhibition in test [1] (setting [7]) was 94% (active); in test [1] (setting [8]), 93% (active); in test [1] (at 50.0 µM) it was 84.1% (active); in test [2] (setting [7]), 95% (active); in test [2] (setting [8]), 96% (active); in test [2] (at 50.0 µM) it was 88.7% (active). In addition, the growth inhibition was 87% (active) in test [3] (setting [7]); 96% (active) in test [3] (setting [8]); 87.1% (active) in test [3] (at 50.0 µM); 88% (active) in test [4] (setting [7]); 95% (active) in test [4] (setting [8]); 87.8% (active) in test [4] (at 50.0 µM). For the same compound, the growth inhibition in test [5] (setting [7]) was 91% (active); in test [5] (setting [8]), 95% (active); in test [5] (at 50.0 µM), 85.8% (active); in test [6] (setting [7]) it was 94% (active); in test [6] (setting [8]), 92% (active); in test [6] (at 50.0 µM), 83.5% (active).

As for `COc1ccc2c(c1)OC(OC)(c1ccccc1)C(O)(OC)C2=O` (configuration not stated), the growth inhibition is 1% in test [1] (setting [7]); 21% in test [1] (setting [8]); 40.7% in test [1] (at 50.0 µM); -7% in test [2] (setting [7]); 22% in test [2] (setting [8]); 31.8% in test [2] (at 50.0 µM). Also, the growth inhibition in test [3] (setting [7]) was 3%; in test [3] (setting [8]), 35%; in test [3] (at 50.0 µM) it was 59%; in test [4] (setting [7]), -9%; in test [4] (setting [8]) it was 15%; in test [4] (at 50.0 µM), 7.25%. The growth inhibition in test [5] (setting [7]) is -1%; in test [5] (setting [8]), 17%; in test [5] (at 50.0 µM), 20.4%; in test [6] (setting [7]), -4%; in test [6] (setting [8]), 33%; in test [6] (at 50.0 µM) it was 44.4%.

`O=C(N=Nc1cccc(Cl)c1)NNc1cccc(Cl)c1`: the growth inhibition in test [1] (setting [7]) was 12%; in test [1] (setting [8]) it was 98% (active); in test [1] (at 50.0 µM) it was 85.8% (active); in test [2] (setting [7]), -11%; in test [2] (setting [8]), 99% (active); in test [2] (at 50.0 µM), 90.6% (active). The growth inhibition was -9% in test [3] (setting [7]); 91% (active) in test [3] (setting [8]); 83.2% (active) in test [3] (at 50.0 µM); 26% in test [4] (setting [7]); 99% (active) in test [4] (setting [8]); 83.5% (active) in test [4] (at 50.0 µM). The growth inhibition is -24% in test [5] (setting [7]); 99% (active) in test [5] (setting [8]); 86.3% (active) in test [5] (at 50.0 µM); -6% in test [6] (setting [7]); 98% (active) in test [6] (setting [8]); 85.4% (active) in test [6] (at 50.0 µM).

With `Cc1ccc2c(c1)CSCCO2`, the growth inhibition in test [1] (setting [7]) is 86% (active); in test [1] (setting [8]), 99% (active); in test [1] (at 50.0 µM), 99.3% (active); in test [2] (setting [7]) it was 87% (active); in test [2] (setting [8]) it was 100% (active); in test [2] (at 50.0 µM), 99.7% (active). The growth inhibition in test [3] (setting [7]) was 87% (active); in test [3] (setting [8]), 99% (active); in test [3] (at 50.0 µM), 99.5% (active); in test [4] (setting [7]), 50%; in test [4] (setting [8]), 100% (active); in test [4] (at 50.0 µM), 99.3% (active). Moreover, the growth inhibition in test [5] (setting [7]) is 90% (active); in test [5] (setting [8]), 99% (active); in test [5] (at 50.0 µM) it was 99.5% (active); in test [6] (setting [7]), 92% (active); in test [6] (setting [8]), 99% (active); in test [6] (at 50.0 µM) it was 99.5% (active).

In the case of `S=C(N/N=C/c1ccco1)NC12CC3CC(CC(C3)C1)C2`, the growth inhibition was 29% in test [1] (setting [7]); 94% (active) in test [1] (setting [8]); 2.95% in test [1] (at 50.0 µM); 24% in test [2] (setting [7]); 95% (active) in test [2] (setting [8]); 8.05% in test [2] (at 50.0 µM). The growth inhibition was 76% (active) in test [3] (setting [7]); 96% (active) in test [3] (setting [8]); 10.9% in test [3] (at 50.0 µM); 51% in test [4] (setting [7]); 91% (active) in test [4] (setting [8]); -0.25% in test [4] (at 50.0 µM). In addition, the growth inhibition in test [5] (setting [7]) is 71% (active); in test [5] (setting [8]), 93% (active); in test [5] (at 50.0 µM), 13.4%; in test [6] (setting [7]), 47%; in test [6] (setting [8]) it was 94% (active); in test [6] (at 50.0 µM) it was 26.2%.

As to `c1ccc(NN=C(c2ccccc2)c2ccccc2)cc1`, the growth inhibition in test [1] (setting [7]) was -2%; in test [1] (setting [8]), 76% (active); in test [1] (at 50.0 µM) it was 94.2% (active); in test [2] (setting [7]), -17%; in test [2] (setting [8]), 55%; in test [2] (at 50.0 µM) it was 94.3% (active). Besides, the growth inhibition in test [3] (setting [7]) was 7%; in test [3] (setting [8]), 68%; in test [3] (at 50.0 µM), 95.8% (active); in test [4] (setting [7]), 1%; in test [4] (setting [8]), 63%; in test [4] (at 50.0 µM), 91.8% (active). Besides, the growth inhibition is 12% in test [5] (setting [7]); 83% (active) in test [5] (setting [8]); 93.8% (active) in test [5] (at 50.0 µM); 12% in test [6] (setting [7]); 91% (active) in test [6] (setting [8]); 95.2% (active) in test [6] (at 50.0 µM).

Turning to `O=c1cc(-c2cccc(OCc3ccccc3)c2)[nH]c2cc3c(cc12)OCO3`, the growth inhibition in test [1] (setting [7]) was 19%; in test [1] (setting [8]), 6%; in test [1] (at 50.0 µM), 21.3%; in test [2] (setting [7]), 16%; in test [2] (setting [8]), 12%; in test [2] (at 50.0 µM), -21.4%. The growth inhibition is 21% in test [3] (setting [7]); 16% in test [3] (setting [8]); 17.1% in test [3] (at 50.0 µM); 0% in test [4] (setting [7]); 11% in test [4] (setting [8]); 5.75% in test [4] (at 50.0 µM). In addition, the growth inhibition in test [5] (setting [7]) was 14%; in test [5] (setting [8]), 6%; in test [5] (at 50.0 µM) it was 19.9%; in test [6] (setting [7]), 22%; in test [6] (setting [8]), 10%; in test [6] (at 50.0 µM) it was -51.5%.
